High-throughput results (PubChem)
PABP1 MLLE inh = inhibitors of microRNA-mediated deadenylation, human PABP1 MLLE binding | P11940 | GST-MLLE / FITC-PAM2 fluorescence polarization | inhibition, % at 20 µM | hit rate 0.36% among 360,000; in the data active = inhibition above about 35%, passing the limit was not always enough;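 note: plate controls were DMSO wells with GST-MLLE for no effect and wells lacking GST-MLLE protein for full effect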
PABP FP inh = blocks human PABP binding to poly(A) RNA; P11940; fluorescence polarization; calls only at 35 µM; hit rate 1% among 290,000; AID 2014;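 note: calls also rest on retests at 20 µM and on dose response follow-up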
A3A deaminase = inhibitors of human APOBEC3A DNA deaminase; recombinant A3A, FAM/TAMRA ssDNA deamination fluorescence; inhibition, % at 20 µM; hit rate 0.41% among 330,000;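 active = at least 40% inhibition at 20 µM here, with at most 30% in a related deaminase screen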;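 note: plate controls were A3A with DMSO for no effect and wells lacking A3A enzyme for full effect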
Target sequence (P31941 whole entry, looked up): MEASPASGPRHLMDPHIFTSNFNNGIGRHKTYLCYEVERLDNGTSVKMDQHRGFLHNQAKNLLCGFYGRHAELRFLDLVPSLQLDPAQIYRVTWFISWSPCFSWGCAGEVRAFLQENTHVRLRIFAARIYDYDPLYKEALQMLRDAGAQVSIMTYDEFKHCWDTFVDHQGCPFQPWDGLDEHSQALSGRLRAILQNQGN
PHOSPHO1 inh = inhibitors of human PHOSPHO1 phosphatase; recombinant PHOSPHO1, absorbance phosphatase assay; inhibition, % at 13.3 µM; hit rate 1.1% among 290,000; AID 1565; in the data active = inhibition above about 60%
eIF4H inh = inhibitors of RNA binding by human eIF4H. Q15056. inhibition, % at 35 µM. AID 2012. eIF4H fluorescence polarization binding assay. hit rate 0.94% among 290,000;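 note: calls also rest on retests at 20 µM and on dose response follow-up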
APOBEC3G inh = inhibitors of human APOBEC3G DNA deaminase; recombinant A3G, ssDNA deamination FAM/TAMRA fluorescence; inhibition, % at 20 µM; hit rate 0.28% among 330,000; AID 493012;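 active = inhibition of at least 40% at 20 µM, with no more than 30% in the related APOBEC3A deaminase screen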;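 note: plate controls were DMSO wells with A3G for no effect and wells lacking A3G enzyme for full effect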
The depositor's hits bear a star; i = inactive; ? = inconclusive; / = no result shown; + = active, no number. This is a sample that favours compounds with a hit; in the whole collection about 2.6% have one here. Unless noted, the rule behind the calls is not given here.

SMILES | PABP1 MLLE inh | PABP FP inh | A3A deaminase | PHOSPHO1 inh | eIF4H inh | APOBEC3G inh
CCc1ccc(CN2CCN(c3ncccn3)CC2)cc1 | 10.7 | i | -2.8 | 7.8 | 10.1 | -2.3
O=c1c(-c2c(O)cc(O)c3c(=O)cc(-c4ccc(O)cc4)oc23)c(-c2ccc(O)cc2)oc2cc(O)cc(O)c12 | -14.3 | + | 31.5 | 8.5 | 94.7* | 44.0
O=C(O)c1cc(-c2ccco2)nc2cc3ccccc3cc12 | -3.1 | + | 89.4 | 17.5 | 100.3* | 83.9
Cc1snc(SCC(=O)c2ccc(F)cc2)c1C#N | 6.3 | i | -2.8 | -90.4 | 9.2 | -5.2
CC(C)(C)C(=O)Nc1ccc(S(=O)(=O)Nc2ccccn2)cc1 | -7.6 | i | -0.4 | 49.8 | -1.2 | -4.6
Cc1ccccc1CSCC(=O)NC(=O)NCc1ccco1 | 12.3 | + | 17.3 | 28.6 | 55.2* | 11.7
CCCCCCn1nc(C(=O)OCC(=O)c2c(N)n(C)c(=O)n(C)c2=O)c2ccccc2c1=O | -7.1 | i | 2.8 | 60.9* | -9.9 | -7.8
CC(=O)Nc1ccc(SCC(=O)c2cc(C)n(-c3ccccc3F)c2C)cc1 | 40.3* | i | -9.0 | -19.6 | 1.9 | -7.1
CCOC(=O)C1CCN(C(=O)CCc2ccc(S(=O)(=O)NC(C)C)cc2)CC1 | -7.0 | i | -5.4 | -7.8 | -3.3 | -6.8
CC(C)c1onc(C(=O)NC2CCCC2)c1[N+](=O)[O-] | 15.7 | + | -4.9 | -29.0 | 8.3* | -4.9
CC[n+]1ccccc1/C=C/c1ccc(N(C)C)cc1 | -174.7 | i | / | 8.6 | 97.2 | /
NC(=O)COC(=O)c1cccc2c1-c1ccccc1C2=O | 12.7 | + | 3.3 | -3.1 | ? | 0.7
Cc1cccc(N2C(=NC(=O)c3ccccc3)SC3CS(=O)(=O)CC32)c1 (stereo unspecified) | -4.2 | i | 2.2 | 8.2 | -3.0 | 8.7
CCOc1ccc(S(=O)(=O)N/N=C(\C)C2CCCCC2)cc1 | 8.0 | + | 1.6 | 7.4 | 71.1* | -10.6
CCCCCCC1NC(C(=O)O)CS1 (stereo unspecified) | 38.0* | i | 4.5 | 25.5 | -1.5 | -0.8
CC(C)(C)NC(=O)C(c1ccccc1)N(Cc1ccco1)C(=O)c1csnn1 (stereo unspecified) | 11.6 | i | 0.7 | 10.6 | 6.5 | -0.5
COc1ccc(S(=O)(=O)N2CCN(C(=S)Nc3ccc(S(N)(=O)=O)cc3)CC2)cc1 | -94.5 | i | 2.1 | 22.6 | -0.9 | 2.2
COc1cccc(C(O)c2nc(-c3cnn(C)c3)cs2)c1 (stereo unspecified) | -7.8 | / | / | / | / | /
O=c1cc2oc3cc(O)c(O)cc3c(-c3ccccc3[N+](=O)[O-])c-2cc1O | -10.7 | + | 5.0 | 31.6 | 50.5* | 0.9
Cc1cc(SCC(=O)NC(=O)NCc2ccco2)nc2c(C)cccc12 | 13.7 | + | 16.7 | -29.3 | 51.1* | 11.4
COc1ccccc1/C=C(/NC(=O)c1ccc(Cl)cc1Cl)C(=O)O | -7.0 | i | 1.2 | 8.1 | -2.4 | -5.7
Cc1cc(C(=O)CSc2n[nH]c(N)n2)c(C)n1-c1cc(F)ccc1F | -7.8 | i | -3.0 | -15.6 | -3.9 | -5.0
O=C(CSc1ccccn1)N/N=C/c1ccccc1[N+](=O)[O-] | -5.2 | + | -1.3 | 10.9 | + | -5.0
CC1(C)CC2(C)OC(=N)C1(C#N)C2(C#N)C#N (stereo unspecified) | 20.2 | i | -2.3 | 15.9 | -3.3 | -11.7
O=C(COc1ccc2c(-c3ccccc3)cc(=O)oc2c1)N[C@@H](Cc1c[nH]c2ccc(O)cc12)C(=O)O | 1.9 | i | -2.4 | 29.1 | 34.4 | -7.8
SMILES | PABP1 MLLE inh | PABP FP inh | A3A deaminase | PHOSPHO1 inh | eIF4H inh | APOBEC3G inh
CC(C(=O)N1CCCC1)N1CCN(S(=O)(=O)c2ccc(C(C)(C)C)cc2)CC1 (stereo unspecified) | -0.7 | / | -6.2 | / | / | -4.4
COc1ccc2c(c1)c(C(C)=O)c(C)n2C | 0.9 | i | 3.5 | 32.1 | -1.9 | -7.7
O=C1c2ccccc2C(=O)N1CC1=CCS(=O)(=O)C1 | 39.1* | i | -3.7 | -8.1 | -7.1 | -1.1
Cc1c(C)c2ccc(OC(C)C(=O)NC3CC(C)(C)NC(C)(C)C3)cc2oc1=O (stereo unspecified) | 3.4 | / | -2.2 | 69.7* | / | -8.1
Cc1cc(SC2CCOC2=O)nc2ccccc12 (stereo unspecified) | 20.3 | i | 0.3 | 12.3 | -9.0 | -6.9
CNc1ccccc1 | 10.7 | / | 2.1 | / | / | -1.5
O=c1cc(-c2ccc(O)cc2)oc2c(-c3c(O)cc(O)c4c(=O)cc(-c5ccc(O)cc5)oc34)c(O)cc(O)c12 | -6.7 | / | 2.7 | / | / | 4.2
CCOC(=O)c1c(NC(=O)c2noc3c2CCCC3)sc(C)c1C | / | i | / | 92.3* | -0.7 | /
COc1ccc(C(=O)NCCn2cc(SCC(=O)NCc3ccco3)c3ccccc32)cc1 | 20.6 | i | -2.8 | 61.5* | -2.0 | -8.7
CC1=NC(=O)C(N=Nc2cccc(O)c2)N1c1ccccc1 (stereo unspecified) | -128.4 | i | 27.9 | 95.0* | -13.7 | 17.2
COc1ccc2c(c1)C(=O)c1ccccc1CO2 | 6.9 | i | -1.4 | 21.4 | 8.6 | -4.3
CS(=O)(=O)N(Cc1ccc(Cl)cc1)c1ccc(C(=O)N2CCN(c3ccccc3)CC2)cc1 | -132.9 | i | 63.6 | 99.8* | -6.2 | 30.7
Cn1nc(C(=O)OCC(=O)Nc2ccc(S(N)(=O)=O)cc2)c2ccccc2c1=O | -18.0 | i | 9.6 | 24.3 | -9.1 | -3.4
CC(=O)NC1=NN(C(C)=O)C(c2cccs2)S1 (stereo unspecified) | 0.2 | i | -4.2 | 4.2 | 1.3 | -4.5
CCN(CC)c1ccc(/C=N/Nc2ccccc2)c(O)c1 | -3.8 | i | 0.0 | 91.4* | 3.4 | -5.3
CN1Cc2c(N3CCOCC3)nc3sc(C(=O)c4ccccc4)c(N)c3c2CC1(C)C | -8.6 | i | -3.1 | 27.7 | -6.1 | -0.4
CCOc1ccc(/C=N/NC(=O)C(C)N(c2ccc(OC)cc2)S(C)(=O)=O)cc1 (stereo unspecified) | 1.4 | i | -3.1 | 20.6 | -1.2 | -1.5
CNc1nc(-c2ccccc2)[n+](-c2ccc(C)cc2)s1 | -48.0 | i | / | 89.9* | -18.0 | /
c1cncc(-c2nn3c(Cn4nnc5ccccc54)nnc3s2)c1 | 32.9 | i | 5.9 | 51.0 | -2.2 | 21.9
CC1(C)CC(=O)C2=C(C1)Nc1ccccc1NC2c1ccccc1F (stereo unspecified) | 47.7* | i | -4.7 | 8.3 | 3.4 | -6.8
CCCCOc1ccc(S(=O)(=O)NC(=O)C2(C)CCN2C(=O)c2c(C)noc2C)cc1 (stereo unspecified) | -1.9 | / | / | / | / | /
CN1CCc2c(sc3nc(SCC(N)=O)n(-c4ccccc4)c(=O)c23)C1 | -40.9 | + | -0.2 | -29.9 | 121.8* | 2.7
